SDO1 yeast rescue: compounds rescuing growth of sdo1-depleted yeast, bone marrow failure model | S. cerevisiae sdo1-depleted JHY4D growth rescue, OD600 30 h; hits give high values; pdr5 snq2 efflux-pump mutant strain | z-score at 10 µM | actives 0.21% (n = 140,000);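 active = z-score above 3 at both the 24 hr and the 30 hr optical density reads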
Phagocyt inh: blocks phagocytosis by macrophages; inhibition, % at 5 µM; J774A.1 macrophage IgG-bead phagocytosis, imaging; actives 0.07% (n = 110,000); AID 1029;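 active = inhibition above the mean of the plate negative controls plus 5 SD, cut at about 13% in these data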;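 also: phagocytic index as fraction of beads internalized from green versus red external bead signal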
sEH act: activators of human soluble epoxide hydrolase; P34913; purified human sEH enzymatic activity, activator screen; activation, % at 2 µM; actives 0.04% (n = 91,000); AID 717; in the data active = activation above about 37%
Target sequence (P34913 whole entry, looked up): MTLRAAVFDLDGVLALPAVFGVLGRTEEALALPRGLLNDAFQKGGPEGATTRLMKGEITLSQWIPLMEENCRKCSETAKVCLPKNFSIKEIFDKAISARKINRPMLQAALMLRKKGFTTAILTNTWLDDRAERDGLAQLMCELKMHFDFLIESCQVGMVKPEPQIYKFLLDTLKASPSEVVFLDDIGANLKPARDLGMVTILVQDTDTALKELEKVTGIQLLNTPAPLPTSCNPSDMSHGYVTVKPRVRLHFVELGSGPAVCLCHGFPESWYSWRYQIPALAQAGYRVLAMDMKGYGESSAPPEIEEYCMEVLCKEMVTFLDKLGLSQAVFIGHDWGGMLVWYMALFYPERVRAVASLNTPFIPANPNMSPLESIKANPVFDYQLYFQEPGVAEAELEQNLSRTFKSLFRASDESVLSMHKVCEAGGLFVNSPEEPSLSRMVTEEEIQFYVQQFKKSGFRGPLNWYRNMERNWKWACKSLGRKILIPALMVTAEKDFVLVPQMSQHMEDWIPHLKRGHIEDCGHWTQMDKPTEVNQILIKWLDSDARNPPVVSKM
E-sel TNF inh: TNF alpha driven E-selectin expression inhibition | AID 1246 | HUVEC TNFa-induced E-selectin immunofluorescence, high content | inhibition, % at 2 µM | actives 0.71% (n = 120,000);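 active = inhibition above the batch mean plus 3 SD, and confirmed as a hit on visual image review, cut at about 43% in these data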
cytoskel mod: modifiers of cytoskeleton assembly; HUVEC TNFa F-actin phalloidin imaging, high content; inhibition, % at 2 µM; actives 0.18% (n = 91,000); AID 836;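 active = inhibition above the batch mean plus 3 SD and confirmed as a hit by visual image inspection, cut at about 30% in these data, passing the limit was not always enough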
sEH inh: soluble epoxide hydrolase (human) inhibition | inhibition, % at 2 µM | recombinant human sEH enzymatic activity assay | AID 707 | actives 0.34% (n = 91,000) | P34913; in the data active = inhibition above about 80%
SDO1 rescue DR: SDO1-depleted yeast growth rescue confirmation; shares compounds with SDO1 yeast rescue; S. cerevisiae JHY4D (SDO1-depleted) growth rescue, OD600, 30 h; hits give high values; efflux-deficient strain, SNQ2 and PDR5 mutated; OD recovery (concentration not given with the values); actives 44% (n = 440); AID 949;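 active = yeast growth recovered at 30 hours, either rising with dose fitted slope above 0.001 or with average optical density gain above 0.07, some results past the limit were not filed as active; inactive = growth falling with dose or no effect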
Numbers stand for hits; ! = not active in a repeat. Shown are actives, neighbours in structure and some others; about 0.96% of the full set was active somewhere.

For O=S(=O)(c1ccc2c(c1)OCCO2)N1CCC(c2nc3ccc(Cl)cc3[nH]2)CC1 the results were SDO1 yeast rescue 9.1, Phagocyt inh inactive, E-sel TNF inh inactive, cytoskel mod inactive and SDO1 rescue DR inactive.
For CCOC(=O)c1cnc2ccc(C)cc2c1Sc1ccc(F)cc1 the results were SDO1 yeast rescue 13, Phagocyt inh inactive, sEH act inactive, E-sel TNF inh inactive, cytoskel mod inactive, sEH inh inactive and SDO1 rescue DR 0.097.
Screening N#Cc1ccc(CO/N=C/c2ccccc2)cc1 returned E-sel TNF inh inactive.
Screening COC(=O)c1cc(OC)c(OC)cc1NC(=S)N1CCN(C)CC1 returned SDO1 yeast rescue 3.1!, Phagocyt inh inactive, sEH act inactive, E-sel TNF inh inactive, cytoskel mod inactive, sEH inh inactive and SDO1 rescue DR inactive.
For C/C(=N\NC(=O)c1ccc(=O)[nH]n1)c1cccnc1 the results were SDO1 yeast rescue inactive, Phagocyt inh inactive and E-sel TNF inh inactive.
For CC12CCC(C/C1=N\N=C1\NC(=O)/C(=C\c3ccc(Cl)cc3)S1)C2(C)C (stereo unspecified) the results were SDO1 yeast rescue inactive and Phagocyt inh inactive.
Screening CN(C)c1ccc(NC(=S)NC(=O)/C=C/c2ccco2)cc1 returned E-sel TNF inh inactive.
Screening CCOC(=O)c1ccc(S(=O)(=O)N2CCN(CC(=O)NC(=O)NC3CCCCC3)CC2)cc1 returned SDO1 yeast rescue inactive, Phagocyt inh inactive, sEH act inactive, E-sel TNF inh inactive, cytoskel mod inactive and sEH inh inactive.
Screening COc1ccc(NC(=O)c2cc(-c3ccc(OC)c(OC)c3)on2)cc1OC returned SDO1 yeast rescue inactive, Phagocyt inh inactive, sEH act inactive, E-sel TNF inh 80, cytoskel mod inactive, sEH inh inactive and SDO1 rescue DR inactive.
O=C(CSc1nnc(-c2ccco2)n1Cc1ccco1)NCc1cccs1 was read as SDO1 yeast rescue 6.5, Phagocyt inh inactive, sEH act inactive, E-sel TNF inh inactive, cytoskel mod inactive, sEH inh inactive and SDO1 rescue DR 0.071.
`CCOC(=O)c1sc2nc3n(c(=O)c2c1C)CCC(C)CC3` (stereo unspecified) gave SDO1 yeast rescue 4, Phagocyt inh inactive, sEH act inactive, sEH inh inactive and SDO1 rescue DR inactive.
For Cc1oc2cc(O)ccc2c(=O)c1-c1cnn(-c2ccccc2)c1 the results were SDO1 yeast rescue 5, sEH act inactive, E-sel TNF inh inactive, cytoskel mod inactive, sEH inh inactive and SDO1 rescue DR inactive.
For COC(=O)c1ccccc1NC(=O)CN1CCC(NC(=O)c2ccccc2C)CC1 the results were SDO1 yeast rescue inactive, Phagocyt inh inactive, sEH act inactive, E-sel TNF inh inactive, cytoskel mod inactive and sEH inh inactive.
For CCOC(=O)c1c(NC(=O)CSC2=NN3CCCC(=O)N=C3S2)sc2c1CCCCC2 the results were SDO1 yeast rescue inactive and E-sel TNF inh inactive.
For O=C(Nc1ccncc1)Nc1ccc(F)cc1F the results were SDO1 yeast rescue inactive, Phagocyt inh inactive, sEH act inactive, E-sel TNF inh inactive, cytoskel mod inactive and sEH inh inactive.
O=C(COC(=O)Cc1n[nH]c(=O)c2ccccc12)Nc1cccc(C(F)(F)F)c1 was read as E-sel TNF inh inactive.
COc1ccc(C(=O)OCC(=O)Nc2cc(C)c(C)cc2[N+](=O)[O-])cc1 was read as SDO1 yeast rescue inactive, Phagocyt inh inactive, E-sel TNF inh inactive and SDO1 rescue DR inactive.
For COC(=O)c1ccccc1NC(=S)NC(=O)CC(C)C the results were SDO1 yeast rescue 5.6, sEH act inactive, E-sel TNF inh inactive, cytoskel mod inactive, sEH inh inactive and SDO1 rescue DR inactive.
Screening COc1ccc(CNC(=O)c2cc(-c3ccc(OC)c(OC)c3)on2)cc1 returned SDO1 yeast rescue 8.7, Phagocyt inh inactive, sEH act inactive, E-sel TNF inh inactive, cytoskel mod inactive, sEH inh inactive and SDO1 rescue DR inactive.
CCCCn1nnnc1SCC(=O)N1CCOCC1 was read as SDO1 yeast rescue inactive, Phagocyt inh inactive, sEH act inactive, E-sel TNF inh inactive, cytoskel mod inactive and sEH inh inactive.
`CCCCNS(=O)(=O)c1ccc2nc(SCC(=O)Nc3ccccc3Cl)[nH]c2c1` gave SDO1 yeast rescue inactive, Phagocyt inh inactive, E-sel TNF inh inactive and SDO1 rescue DR 0.11.
`Cc1nn(-c2ccccc2)c(C)c1NC(=O)c1cccs1` gave SDO1 yeast rescue 3.3, Phagocyt inh inactive, sEH act inactive, E-sel TNF inh inactive, cytoskel mod inactive, sEH inh inactive and SDO1 rescue DR 0.065.
CCOC(=O)C1CCCN(C(=O)Cc2ccc(C)cc2)C1 (stereo unspecified) was read as SDO1 yeast rescue inactive, Phagocyt inh inactive, sEH act inactive, E-sel TNF inh inactive, cytoskel mod inactive, sEH inh inactive and SDO1 rescue DR inactive.
`CCOc1ccc(-n2nc(C(=O)NCCOC)c3ccccc3c2=O)cc1` gave SDO1 yeast rescue inactive, Phagocyt inh inactive and E-sel TNF inh inactive.
COc1cccc(-n2c(CCn3nc(C)c([N+](=O)[O-])c3C)n[nH]c2=S)c1 was read as SDO1 yeast rescue 3.2, Phagocyt inh inactive and SDO1 rescue DR inactive.
Screening CCN(CC)CCCNC(=O)c1sc2ncn(CC(=O)Nc3ccc(C)c(Cl)c3)c(=O)c2c1C returned E-sel TNF inh inactive.
For NC(=S)NNC(=O)Nc1ccc(Cl)c(Cl)c1 the results were SDO1 yeast rescue inactive and Phagocyt inh inactive.
Screening O=C(O)CCc1ccc(-c2cccs2)n1NC(=O)c1ccc(Cl)cc1Cl returned SDO1 yeast rescue inactive, Phagocyt inh inactive, sEH act inactive, E-sel TNF inh inactive, cytoskel mod inactive and sEH inh inactive.
For Cc1nn(Cc2ccc(Cl)cc2)c(C)c1NC(=O)CSc1n[nH]c(C)c1[N+](=O)[O-] the results were SDO1 yeast rescue 12, Phagocyt inh inactive and SDO1 rescue DR 0.06.
Screening COC(=O)c1cccc(NC(=O)c2ccc3c(c2)C(=O)N(CC2CCCO2)C3=O)c1 (stereo unspecified) returned SDO1 yeast rescue inactive, sEH act inactive, E-sel TNF inh inactive, cytoskel mod inactive, sEH inh inactive and SDO1 rescue DR inactive.
CCCCOc1ccc(C(=O)OCC(=O)Nc2cc(C)c(C)cc2[N+](=O)[O-])cc1 was read as SDO1 yeast rescue inactive, Phagocyt inh inactive and E-sel TNF inh inactive.
Screening COc1ccc(-c2cc(C(=O)NCc3ccc(Cl)cc3)no2)cc1OC returned SDO1 yeast rescue inactive, Phagocyt inh inactive, sEH act inactive, E-sel TNF inh inactive, cytoskel mod inactive and sEH inh inactive.

From PubChem BioAssay
